Assay outcomes as filed in PubChem.
Vaccinia mCherry: vaccinia inhibition (mCherry reporter). Vaccinia virus mCherry reporter infection, fluorescence. Potency, µM (highest dose often 36.5 µM), for inactives: at the highest dose activity change, negative = inhibition, usual class: inhibitors. 310,000 tested, 0.63% active. AID 720579; calls by dose curve; tested in A549 cells; note: potency is the fitted concentration of half-maximal effect; nearly all actives have a fitted effect of over 35% in size
FMDV antiviral: antivirals against foot and mouth disease virus; FMDV antiviral cell-based qHTS; Potency, µM (top dose mostly 57.9 µM), for inactives: at the highest dose activity change, negative = inhibition, usual class: inhibitors; 410,000 tested, 1.2% active; AID 1159524; calls by dose curve; tested in HEK293T cells; note: read-out not given here; potency is the fitted concentration of half-maximal effect; nearly all actives have a fitted effect of over 45% in size
HCMV inh: blocks human cytomegalovirus replication; HFF cells, HCMV-luciferase reporter, 72 h; hits give low values; activity change, negative = inhibition, % at 57.5 µM; 410,000 tested, 4.5% active; in the data active = activity change below about -60%; inconclusive = no clear call, values can overlap the other calls; inactive = above about -39%
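Compounds were evaluated in HFFs infected with an HCMV luciferase reporter virus (MOI 1 PFU/cell). Luciferase in lysates collected 72 h post infection served as the replication measure.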
HCV inh: inhibitors of hepatitis C virus infection; Huh7.5.1 HCVcc-Cre infection, luciferase reporter, 44 h; Potency, µM (top dose mostly 41.8 µM), for inactives: top-dose activity change, negative = inhibition, usual class: inhibitors; 340,000 tested, 3.4% active; active = well fitted inhibition curve with a large enough effect; inconclusive = small, poorly fitted or top-dose-only effect, or another doubt; inactive = no such curve, though single readings can be large or run the other way; note: potency is the fitted concentration of half-maximal effect
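Cells seeded at 1,000/well and cultured 4 h, then compounds added followed by HCVcc-Cre virus (~0.5 moi). After 44 h further culture, luciferase substrate was added, plates held 15 min at room temperature, and luminescence read for 15 sec.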
Vaccinia Venus: inhibitors of vaccinia virus (Venus reporter); Potency, µM (highest dose often 36.5 µM), for inactives: top-dose activity change, negative = inhibition, most hits filed as inhibitors; 330,000 tested, 0.46% active; AID 720580; Vaccinia virus Venus reporter expression, fluorescence; calls by dose curve; tested in A549 cells; note: potency is the fitted concentration of half-maximal effect; nearly all actives have a fitted effect of over 30% in size
The depositor's hits bear a star; i = inactive; ? = inconclusive; nt = not tested or not shown; + = active, no number; [ ] = another dose, or the depositor's remark. Compounds with a hit are over-represented: about 7.3% of the library has one in this group of screens. % is set by controls: 0 for no effect and ±100 for the full control effect.

SMILES	Vaccinia mCherry	FMDV antiviral	HCMV inh	HCV inh	Vaccinia Venus
Cc1cnc(C(=O)OCc2csc(CC(=O)Nc3ccccc3C)n2)cn1	-11.9%	-15.3%	0.9	16.1%	-16.7%
O=c1oc2ccccc2n1Cc1cccc(F)c1	nt	3.0%	?	5.8%	nt
Cc1cc(C)n2cc(CSc3nnnn3-c3ccc(Cl)cc3)nc2n1	nt	-27.5%	-23.6	8.1%	?
COc1ccccc1C(=O)NC(=O)COC(=O)c1cc[n+]([O-])cc1	-17.4%	-23.9%	-10.3	5.6%	-14.8%
CCN1CCCC1CNC(=O)c1ccc2c(c1)NC(=O)/C(=C\c1ccc(OC)c(OC)c1)S2 (stereo not drawn)	nt	-16.2%	0.0	0.794µM*	nt
CC(C)(C)c1ccc(-n2ncc3c2CCCC3NC(=O)C2(C(N)=O)CC2)cc1 (stereo not drawn)	nt	?	-95.7*	?	nt
O=C(NNC(=O)c1ccccc1Cl)c1ccc2c(=O)n3c(nc2c1)CCC3	nt	15.8%	4.2	19.6%	nt
CCC(C)Nc1nc(-c2cccc(OC)c2O)nc2ccccc12 (stereo not drawn)	?	28.2µM*	55.1	2.51µM*	?
CCn1c2ccccc2c2cc(NC(=O)COC(=O)c3ccccc3F)ccc21	10µM*	0.1%	-20.4	?	?
O=C1NC(=O)C(=Cc2ccc(-c3cc(Cl)ccc3[N+](=O)[O-])o2)C(=O)N1	?	20µM*	-7.7	17.1%	4.2%
CCCCC(=O)Nc1cccc(NC(=O)c2ccc3c(c2)OCO3)c1	nt	46.2%	16.2	2.82µM*	nt
COc1ccccc1CCNC(=O)c1ccc(OC)c(OC2CCN(C(C)C)CC2)c1	-18.9%	-1.5%	-62.2*	-2.3%	-13.2%
CC(C)c1nc(N2CCN(C(=O)c3ccco3)CC2)c2c3c(sc2n1)CCCC3	-13.5%	nt	-9.1	22.4µM*	-29.6%
O=C(COC(=O)C12CC3CC(CC(Br)(C3)C1)C2)Nc1cccc(S(=O)(=O)N2CCOCC2)c1	?	?	-8.4	?	-11.0%
CCOc1ccc(/C=N/Nc2cc(N3CCOCC3)ncn2)c(O)c1	?	?	23.7	nt	?
COc1ccc(N2CCN(C(=O)CSc3nc(-c4ccc(C(C)C)cc4)no3)CC2)cc1	i	3.5%	2.9	nt	-8.6%
COC(=O)[C@]12CCCCC=C1N(Cc1cccc3ccccc13)C(=O)[C@H](CC(=O)N1CCCCC1)C2	35.8%	-2.1%	7.3	nt	11.7%
CCCN(CCC)CCCNC(=S)Nc1ccc2nc(N3CCN(CC)CC3)cc(C)c2c1	nt	-20.4%	-26.1	?	nt
O=C(COc1ccccc1Cl)Nc1ccc(N2CCN(C(=O)c3ccccc3)CC2)cc1	nt	22.4µM*	-33.6	5.01µM*	nt
CCCc1cc(NC(=O)COC(=O)c2nccnc2N)n(-c2ccccc2)n1	nt	-5.5%	-103.9*	-0.6%	nt
O=C(NNc1ccccc1[N+](=O)[O-])Nc1ccc(Cl)c(Cl)c1	i	-14.3%	17.5	?	-16.9%
Cc1nc(N2CCC(C)CC2)c2c(C)c(C(=O)Nc3ccc(C)c(F)c3)sc2n1	-23.8%	-18.2%	10.3	-21.5%	-6.1%
Cc1cccc(/C=C(\c2nc3ccccc3[nH]2)S(=O)(=O)c2ccccc2)c1	?	8.91µM*	-98.3*	11.2µM*	?
N#C/C(=C/c1ccc(N2CCCCCC2)o1)c1ccc(Cl)cc1	nt	25.1µM*	nt	?	nt
CC(=O)Nc1cccc(C(=O)/C=C/c2ccc(/C=C/C(=O)c3cccc(NC(C)=O)c3)cc2)c1	nt	nt	-87.9*	?	nt
SMILES	Vaccinia mCherry	FMDV antiviral	HCMV inh	HCV inh	Vaccinia Venus
CC(Oc1ccc(F)cc1)C(=O)Nc1nc(-c2ccc(F)cc2)ns1 (stereo not drawn)	-5.6%	-36.8%	-94.3*	nt	-18.6%
CCCCC(O)(c1ccc(CC)cc1)C(CN1CCOCC1)c1ccccc1 (stereo not drawn)	nt	-4.4%	-71.3*	?	nt
Cc1cc(C)cc(C(=O)Nc2cccc(NC(=O)c3ccco3)c2)c1	i	-8.5%	-72.6*	nt	-15.1%
CCn1c2ccccc2c2cc(NC(=O)COC(=O)c3ccc(NC(=O)CC#N)cc3)ccc21	?	10.6%	-8.3	?	?
Cc1ccc(S(=O)(=O)N(C)C)cc1NC(=O)C(C)N(C)Cc1sccc1C (stereo not drawn)	?	15.8µM*	-61.5*	7.08µM*	?
O=C(Nc1ccc2nc(SCC(=O)N3CCc4ccccc43)sc2c1)c1ccc(F)cc1	?	0.0%	-62.5*	nt	?
O=C1NC(Cc2ccc(O)cc2)c2nc3ccccc3c(=O)n2-c2ncccc21 (stereo not drawn)	-14.4%	-21.4%	-16.9	nt	-9.8%
Cc1c(C)c2c(OCC(=O)NCC(C)C)cc3c(c2oc1=O)CCC(C)(C)O3	nt	17.8µM*	4.8	?	nt
COC(=O)C1C(O)CC[C@H]2CN3CCc4c([nH]c5ccccc45)C3C[C@H]12 (stereo partly drawn)	-13.0%	4.5%	nt	nt	-1.6%
Cc1cc(C(C)(C)C)oc1C(=O)N1CCN(C(=O)c2oc(C(C)(C)C)cc2C)CC1	nt	?	-66.5*	3.5%	nt
CCN1CCN(C(=O)c2cc(COc3ccc4ncccc4c3)on2)CC1	i	?	-82.2*	11.2µM*	-18.1%
Nc1ncnc2oc(-c3ccoc3)c(-c3ccco3)c12	?	nt	nt	nt	-16.4%
O=C(c1cc(C2CC2)nn1-c1ccccc1)N1CCN(Cc2ccc(Cl)cc2)CC1	nt	?	-30.5	7.08µM*	nt
Cc1ccc(-c2nc(C)c(CCNS(=O)(=O)c3ccccc3F)s2)cc1	-9.7%	24.6%	-17.9	nt	3.5%
CCOc1ccc(NC(=O)c2ccccc2NC(=O)CNC2CCCC(C)C2C)cc1 (stereo not drawn)	nt	-12.1%	-65.6*	-13.5%	nt
Cc1nnc2n1N=CC=C(c1ccccc1)S2	nt	?	-99.0*	?	nt
O=C(Nc1ccccc1)Nc1cccc(Cl)c1Cl	?	26.0%	104.1	?	?
O=c1[nH]c(SCc2c(F)cccc2Cl)nc2c1CCCC2	-5.5%	-13.0%	-8.9	nt	-1.4%
COCCN(Cc1cc2cc(C)ccc2[nH]c1=O)S(=O)(=O)c1ccc(Cl)cc1	i[7.34 µM]	-15.1%	-92.0*	?	0.0%[7.34 µM]
Cc1sc2ncnc(SCC(=O)N3CCN(C(=O)c4ccco4)CC3)c2c1C	-23.4%	nt	-33.4	-24.7%	-16.4%
